Measured values: PubChem BioAssay (NCATS)
Inconclusive results are not listed. The source made the active and inactive calls. Unless noted, the call rests on the fitted dose curve; in most records, active means well fitted curve in the direction sought with a large enough effect; inconclusive means small, poorly fitted or top-dose-only effect, or another doubt; inactive means no such curve, though single readings can be large; an effect the other way counts as inactive or inconclusive.

Legend:
[1] = target: Lysosomal acid glucosylceramidase (Homo sapiens) (UniProt P04062); assay: Glucocerebrosidase-p2 (AID 348; in the data active means potency below about 10 µM; further: potency means the concentration at half of the fitted maximal effect); details: purified GBA, blue fluorogenic substrate, 40 min
Sequence of Lysosomal acid glucosylceramidase (Homo sapiens) (P04062 whole entry, looked up): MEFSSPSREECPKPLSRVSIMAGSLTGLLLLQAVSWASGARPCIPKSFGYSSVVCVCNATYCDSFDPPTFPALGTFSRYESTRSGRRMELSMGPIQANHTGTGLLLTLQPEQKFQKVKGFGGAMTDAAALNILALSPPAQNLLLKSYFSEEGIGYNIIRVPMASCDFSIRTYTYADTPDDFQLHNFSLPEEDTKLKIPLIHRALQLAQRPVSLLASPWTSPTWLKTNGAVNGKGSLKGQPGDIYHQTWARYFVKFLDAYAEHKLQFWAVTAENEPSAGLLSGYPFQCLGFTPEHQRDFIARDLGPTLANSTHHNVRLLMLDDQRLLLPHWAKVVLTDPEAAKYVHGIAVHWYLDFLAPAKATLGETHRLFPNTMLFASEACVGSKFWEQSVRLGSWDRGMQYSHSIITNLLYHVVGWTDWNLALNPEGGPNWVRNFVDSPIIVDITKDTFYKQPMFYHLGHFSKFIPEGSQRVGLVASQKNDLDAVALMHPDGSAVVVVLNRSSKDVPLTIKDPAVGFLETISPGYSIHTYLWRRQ
How it was run: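 Compounds titrated from 0.6 nM upwards against 0.2 nM enzyme in pH 5.9 citric acid/KH2PO4, taurocholate, tween-20; blue fluorogenic substrate 80 uM, 40 min room temperature, stopped and read Ex 365/Em 440 for AC50.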

[2] = AP1 Signaling Pathway (AID 357; active means well fitted curve in either direction with a large enough effect, not every such curve was filed as active;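 further: ME-180 reporter cells stimulated with EGF at its EC50 level; on the % scale 0 is the no-effect control and ±100 the full control effect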); details: ME-180 AP-1-bla reporter, EGF-induced, beta-lactamase ratio, 5 h; at 7.69 µM (top of the series) unless noted
How it was run: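 Cells are seeded overnight, exposed to compound titrations and an EC50 level of EGF for 5 hours at 37 °C, then loaded with CCF4 dye for 2.5 hours. Beta-lactamase activity under the AP-1 element is read as a blue/green ratio.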

[3] = target: Cytochrome P450 1A2 (Homo sapiens) (UniProt P05177); assay: p450-cyp1a2 (AID 410; calls by dose curve; further: potency means the concentration at half of the fitted maximal effect); details: recombinant CYP1A2, luciferin-ME demethylation, luminescence; series mostly up to 57 µM
Sequence of Cytochrome P450 1A2 (Homo sapiens) (P05177 whole entry, looked up): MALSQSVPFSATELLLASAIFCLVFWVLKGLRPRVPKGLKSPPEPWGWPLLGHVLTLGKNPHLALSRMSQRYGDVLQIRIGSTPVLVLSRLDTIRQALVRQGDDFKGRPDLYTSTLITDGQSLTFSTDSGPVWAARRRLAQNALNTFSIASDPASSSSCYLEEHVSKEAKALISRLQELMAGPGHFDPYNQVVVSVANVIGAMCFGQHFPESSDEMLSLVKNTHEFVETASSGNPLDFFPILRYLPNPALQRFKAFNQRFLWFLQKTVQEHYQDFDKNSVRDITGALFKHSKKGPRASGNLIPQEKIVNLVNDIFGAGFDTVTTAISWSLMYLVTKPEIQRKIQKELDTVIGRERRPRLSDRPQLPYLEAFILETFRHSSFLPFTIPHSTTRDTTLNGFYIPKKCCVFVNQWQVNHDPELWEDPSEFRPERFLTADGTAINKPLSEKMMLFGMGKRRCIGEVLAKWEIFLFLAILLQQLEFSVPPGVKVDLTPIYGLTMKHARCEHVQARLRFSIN
How it was run: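 Human CYP1A2 (20nM) demethylated Luciferin-ME at its Km (100uM) in 100mM KPO4. After 10 min compound preincubation, NADPH regeneration ran the reaction 60 min at room temperature. Luciferin was read by luminescence, normalized to 57 uM furafylline.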

[4] = NFAT Signaling Pathway (AID 444; active means well fitted curve in either direction with a large enough effect, not every such curve was filed as active;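 further: carbachol stimulus at about its EC50 of 1 µM final; on the % scale 0 is the no-effect control and ±100 the full control effect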); details: Jurkat NFAT-bla M1, carbachol, beta-lactamase ratio, 5 h; at 7.69 µM (top of the series) unless noted
How it was run: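 Jurkat cells with NFAT-driven β-lactamase reporter and co-expressed M1 receptor, stimulated with carbachol (final 1 uM, ~EC50), compound titration, 5 h at 37 °C. CCF4 loaded 1 h at RT; 460/530 nm ratio gave %activity and AC50.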

[5] = Stat Signaling Pathway (AID 446; active means well fitted curve in either direction with a large enough effect, not every such curve was filed as active;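 further: ME-180 cervical cancer cells given 40 pM IL-6 alongside compound; SIE-controlled beta-lactamase reporter measured as 460/530 nm FRET emission ratio; on the % scale 0 is the no-effect control and ±100 the full control effect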); details: ME-180 SIE beta-lactamase reporter, IL-6 stimulated, 5 h; at 7.69 µM (top of the series) unless noted
How it was run: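 ME-180 SIE-bla cells; overnight plating; cpd + IL-6 40 pM, 5 h, 37 C; LiveBLAzer 2.5 h RT; 460/530 nm emission ratio. Normalized to 300 pM IL-6 and 125 nM JAK inhibitor controls.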

[6] = target: Glucocorticoid receptor (Homo sapiens) (UniProt P04150); assay: GR-GFP Redistribution (AID 450;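 active means compounds whose dose series gives a full or clear partial fitted curve of increased nuclear translocation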; further: potency means the concentration at half of the fitted maximal effect); details: U2OS GR-GFP nuclear translocation, laser cytometry, 2 h
Sequence of Glucocorticoid receptor (Homo sapiens) (P04150 whole entry, looked up, the tested form may be a part): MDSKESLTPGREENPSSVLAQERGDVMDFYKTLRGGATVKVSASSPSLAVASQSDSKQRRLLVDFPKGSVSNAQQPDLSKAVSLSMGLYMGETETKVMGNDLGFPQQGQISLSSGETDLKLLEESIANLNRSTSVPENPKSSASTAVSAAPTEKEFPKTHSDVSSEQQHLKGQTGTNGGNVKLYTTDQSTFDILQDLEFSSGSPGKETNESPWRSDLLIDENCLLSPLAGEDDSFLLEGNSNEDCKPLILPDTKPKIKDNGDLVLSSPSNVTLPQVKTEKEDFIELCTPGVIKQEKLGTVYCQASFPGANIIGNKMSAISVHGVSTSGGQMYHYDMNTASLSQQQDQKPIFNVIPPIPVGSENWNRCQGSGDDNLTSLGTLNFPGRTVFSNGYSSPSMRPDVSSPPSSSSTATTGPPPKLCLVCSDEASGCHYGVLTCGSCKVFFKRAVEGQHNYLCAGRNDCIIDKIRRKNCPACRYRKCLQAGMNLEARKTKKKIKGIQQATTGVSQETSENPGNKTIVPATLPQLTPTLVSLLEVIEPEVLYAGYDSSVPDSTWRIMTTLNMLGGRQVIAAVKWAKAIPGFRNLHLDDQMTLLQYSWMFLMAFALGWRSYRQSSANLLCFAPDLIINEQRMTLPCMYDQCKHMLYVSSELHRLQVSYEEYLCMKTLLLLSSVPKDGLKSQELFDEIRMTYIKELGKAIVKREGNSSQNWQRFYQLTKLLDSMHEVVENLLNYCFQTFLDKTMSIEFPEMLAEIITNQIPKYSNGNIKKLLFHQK

[7] = target: Glucocorticoid receptor (Homo sapiens) (UniProt P04150); assay: GR-EFC Redistribution (AID 451; calls by dose curve; further: potency means the concentration at half of the fitted maximal effect); details: CHO-K1 GR-EFC translocation, beta-gal luminescence, 2 h
How it was run: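 CHO-K1 cells expressing nuclear EA and GR-ED fragments of b-gal; compounds titrated up to 46 uM final, 2 h at 37 C. GR nuclear translocation read as complemented b-gal luminescence after 1 h RT detection.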

[8] = target: Mitogen-activated protein kinase 10 (Mus musculus) (UniProt Q61831); assay: JNK3 AlphaScreen Assay (AID 530; active means well fitted curve in either direction with a large enough effect, not every such curve was filed as active;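 further: kinase came from lysate of stimulated human HepG2 cells; signal reports phosphorylation of biotinylated GST-cJun 1-79 at Ser73 with 10 µM ATP; on the % scale 0 is the no-effect control and ±100 the full control effect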); details: JNK3 lysate, c-Jun phosphorylation; series mostly up to 57.1 µM
How it was run: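 qHTS format: compounds tested as titrations against IL-1beta/TNF-alpha-activated HepG2 lysate JNK3 with biotin-GST-cJun substrate and 10 uM ATP at room temperature. Loss of anti-phospho-cJun AlphaScreen signal indicates inhibition.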

[9] = target: 3',5'-cyclic-AMP phosphodiesterase 4B (Homo sapiens) (UniProt Q07343); assay: qHTS Assay for Inhibitors of PDE-IV (AID 607; active means well fitted activation curve with a large enough effect in the main read-out, with a control signal flat, not every such curve was filed as active; further: % of control where 0% means no effect); details: HEK293 ACTOne CNG channel cells, membrane potential fluorescence; series mostly up to 22.9 µM
Sequence of 3',5'-cyclic-AMP phosphodiesterase 4B (Homo sapiens) (Q07343 whole entry, looked up): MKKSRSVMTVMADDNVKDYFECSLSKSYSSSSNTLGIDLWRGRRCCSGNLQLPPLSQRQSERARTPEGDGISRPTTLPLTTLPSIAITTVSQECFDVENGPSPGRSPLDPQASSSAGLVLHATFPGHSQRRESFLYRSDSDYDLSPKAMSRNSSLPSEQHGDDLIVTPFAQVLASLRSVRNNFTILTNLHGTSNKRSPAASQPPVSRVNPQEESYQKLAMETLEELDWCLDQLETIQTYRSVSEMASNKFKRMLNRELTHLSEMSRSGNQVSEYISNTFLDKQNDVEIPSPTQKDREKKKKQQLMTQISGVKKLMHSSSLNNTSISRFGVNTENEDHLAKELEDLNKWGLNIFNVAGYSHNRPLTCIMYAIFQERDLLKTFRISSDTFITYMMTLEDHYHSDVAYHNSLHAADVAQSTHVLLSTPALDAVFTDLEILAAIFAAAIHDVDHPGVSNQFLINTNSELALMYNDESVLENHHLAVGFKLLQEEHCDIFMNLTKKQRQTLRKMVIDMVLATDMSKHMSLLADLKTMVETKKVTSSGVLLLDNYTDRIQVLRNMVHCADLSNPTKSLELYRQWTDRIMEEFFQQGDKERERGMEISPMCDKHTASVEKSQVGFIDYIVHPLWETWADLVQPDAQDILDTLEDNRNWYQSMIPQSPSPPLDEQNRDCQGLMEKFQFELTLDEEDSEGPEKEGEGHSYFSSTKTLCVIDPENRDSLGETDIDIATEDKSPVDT
How it was run: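 ACTOne HEK293 cells carry a modified cAMP-gated CNG channel and express endogenous PDE4; plated 1000 cells/well, compounds up to 22.9 uM final. Membrane-potential dye fluorescence (ex 535/em 590) was read; parental cells received 10 uM forskolin + 100 uM RO 20-1724.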

[10] = target: Cytochrome P450 3A4 (Homo sapiens) (UniProt P08684); assay: qHTS Assay for Activators of Cytochrome P450 3A4 (AID 885); details: recombinant CYP3A4, Luciferin-PPXE luminescence, 60 min; series mostly up to 57.1 µM; further: nearly all actives have a fitted effect of over 65% in size
Sequence of Cytochrome P450 3A4 (Homo sapiens) (P08684 whole entry, looked up): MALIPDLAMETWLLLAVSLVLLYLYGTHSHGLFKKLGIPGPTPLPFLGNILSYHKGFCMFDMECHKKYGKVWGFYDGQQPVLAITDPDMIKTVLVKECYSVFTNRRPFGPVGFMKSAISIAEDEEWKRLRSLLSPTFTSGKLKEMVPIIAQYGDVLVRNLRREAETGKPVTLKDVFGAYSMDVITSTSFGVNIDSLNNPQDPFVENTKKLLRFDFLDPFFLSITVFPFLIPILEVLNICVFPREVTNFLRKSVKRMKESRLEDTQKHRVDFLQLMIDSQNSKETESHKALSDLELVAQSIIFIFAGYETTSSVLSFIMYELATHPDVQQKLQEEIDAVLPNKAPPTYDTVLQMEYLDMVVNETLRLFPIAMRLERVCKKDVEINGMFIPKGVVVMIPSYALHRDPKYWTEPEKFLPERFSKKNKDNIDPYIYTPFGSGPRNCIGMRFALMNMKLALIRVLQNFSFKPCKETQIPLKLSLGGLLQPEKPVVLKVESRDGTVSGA
How it was run: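 20nM CYP3A4 + 25uM Luciferin-PPXE (=KM), 200mM KPO4; cpd 10 min RT; NADPH regen, 60 min RT; stop w/ detection buffer, 20 min; luminescence. Normalized to 57 uM ketoconazole.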

[11] = qHTS Assay for Identification of Small Molecule Agonists for Hypoxia Response Element Signaling Pathway (AID 914; active means well fitted activation curve with a large enough effect in the signal ratio, with a control signal flat, not every such curve was filed as active; the % refers to the signal ratio; further: % of control where 0% means no effect); details: ME-180 (cervical carcinoma) HRE-bla reporter, beta-lactamase ratio, CoCl2, 17 h; activation: stronger effect = higher value
How it was run: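 qHTS titration; ME-180 HRE-bla cells; EC50 CoCl2 co-treatment, 17 h at 37 degrees Celsius; CCF4 dye, ex 405nm, em 460nm and 530nm; %Activity from ratio; AC50.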

[12] = qHTS Assay for Lipid Storage Modulators (AID 1519; calls by dose curve); details: Drosophila S3 cells, BODIPY lipid droplet/cell ratio, laser cytometry, cells loaded with oleic acid; for activity change, negative = inhibition: at 57.5 µM (top of the series)
How it was run: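 Cells seeded at 5,000 per well were treated with compounds over a concentration series and loaded with oleic acid (400 uM, as added). Lipid droplet fluorescence (488 nm excitation, 500-530 nm channel) was read by laser-scanning cytometry and normalized to 20 uM Triacsin C.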

[13] = target: Dual specificity protein kinase CLK4 (Homo sapiens) (UniProt Q9HAZ1); assay: qHTS Assay for Inhibitors of CDC-like Kinase 4 (Kinase-Glo Assay) (AID 1770); details: recombinant Clk4, Kinase-Glo ATP depletion luminescence; series mostly up to 66.7 µM; further: on the % scale 0 is the no-effect control and ±100 the full control effect; nearly all actives have a fitted effect of over 65% in size
Sequence of Dual specificity protein kinase CLK4 (Homo sapiens) (Q9HAZ1 whole entry, looked up): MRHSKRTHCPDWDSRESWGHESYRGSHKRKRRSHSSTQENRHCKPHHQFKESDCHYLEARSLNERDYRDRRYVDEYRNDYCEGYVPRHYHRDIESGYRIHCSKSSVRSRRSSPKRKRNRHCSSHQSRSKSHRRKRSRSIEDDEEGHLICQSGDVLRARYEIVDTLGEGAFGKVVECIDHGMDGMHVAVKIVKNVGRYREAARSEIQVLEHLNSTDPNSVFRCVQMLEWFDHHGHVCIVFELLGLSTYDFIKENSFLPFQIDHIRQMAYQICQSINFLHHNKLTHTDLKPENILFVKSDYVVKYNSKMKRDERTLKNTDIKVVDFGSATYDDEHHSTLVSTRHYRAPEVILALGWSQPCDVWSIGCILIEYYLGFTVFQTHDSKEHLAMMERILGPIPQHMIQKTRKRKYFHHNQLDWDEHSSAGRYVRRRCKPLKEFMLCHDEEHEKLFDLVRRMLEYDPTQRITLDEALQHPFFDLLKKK
How it was run: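 25 nM Clk4 with 100 uM RS repeat peptide and 1 uM ATP (final) in Tris pH7.5, 10 mM MgCl2, 4.5 h at room temperature. Remaining ATP measured by Kinase-Glo luciferase luminescence.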

[14] = target: Dual specificity protein kinase CLK4 (Homo sapiens) (UniProt Q9HAZ1); assay: qHTS Assay for Inhibitors of CDC-like Kinase 4 (ADP-Glo Assay) (AID 1771); details: recombinant CLK4, ADP-Glo luminescence; series mostly up to 80 µM; further: on the % scale 0 is the no-effect control and ±100 the full control effect; nearly all actives have a fitted effect of over 70% in size
How it was run: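 Clk4 (25 nM) was incubated 1 hr at room temperature with 100 uM RS repeat peptide and 1 uM ATP in buffer with 2 mM MgCl2, 0.5 mM EGTA, 2.5 mM DTT. ADP formed was quantified by ADP-Glo luminescence.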

[15] = target: Dual specificity protein kinase CLK4 (Homo sapiens) (UniProt Q9HAZ1); assay: qHTS Assay for Inhibitors of CDC-like Kinase 4 (ADP-FP Assay) (AID 1795); details: Transcreener ADP fluorescence polarization; series mostly up to 50 µM;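 further: recombinant human CLK4 phosphorylating RS repeat peptide at 1 µM ATP; on the % scale 0 is the no-effect control and ±100 the full control effect; nearly all actives have a fitted effect of over 60% in size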
How it was run: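 Recombinant Clk4 (6.25 nM) phosphorylated 100 uM RS repeat peptide with 1 uM ATP in 25 mM Tris pH 7.5, 10 mM MgCl2, 0.5 mM EGTA, 2.5 mM DTT, 0.01% Triton X-100 for 1 h. ADP was detected by Transcreener ADP2 competitive fluorescence polarization after 30 min at room temperature.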

[16] = target: Ubiquitin carboxyl-terminal hydrolase 1 (Homo sapiens) (UniProt O94782); assay: Inhibitors of USP1/UAF1: Pilot qHTS (AID 504865); details: purified USP1/UAF1, Ub-rhodamine cleavage fluorescence; series mostly up to 54.9 µM;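 further: rhodamine fluorescence freed from ubiquitin-rhodamine substrate followed over time; top concentration of the series differs between compounds; on the % scale 0 is the no-effect control and ±100 the full control effect; nearly all actives have a fitted effect of over 35% in size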
Sequence of Ubiquitin carboxyl-terminal hydrolase 1 (Homo sapiens) (O94782 whole entry, looked up): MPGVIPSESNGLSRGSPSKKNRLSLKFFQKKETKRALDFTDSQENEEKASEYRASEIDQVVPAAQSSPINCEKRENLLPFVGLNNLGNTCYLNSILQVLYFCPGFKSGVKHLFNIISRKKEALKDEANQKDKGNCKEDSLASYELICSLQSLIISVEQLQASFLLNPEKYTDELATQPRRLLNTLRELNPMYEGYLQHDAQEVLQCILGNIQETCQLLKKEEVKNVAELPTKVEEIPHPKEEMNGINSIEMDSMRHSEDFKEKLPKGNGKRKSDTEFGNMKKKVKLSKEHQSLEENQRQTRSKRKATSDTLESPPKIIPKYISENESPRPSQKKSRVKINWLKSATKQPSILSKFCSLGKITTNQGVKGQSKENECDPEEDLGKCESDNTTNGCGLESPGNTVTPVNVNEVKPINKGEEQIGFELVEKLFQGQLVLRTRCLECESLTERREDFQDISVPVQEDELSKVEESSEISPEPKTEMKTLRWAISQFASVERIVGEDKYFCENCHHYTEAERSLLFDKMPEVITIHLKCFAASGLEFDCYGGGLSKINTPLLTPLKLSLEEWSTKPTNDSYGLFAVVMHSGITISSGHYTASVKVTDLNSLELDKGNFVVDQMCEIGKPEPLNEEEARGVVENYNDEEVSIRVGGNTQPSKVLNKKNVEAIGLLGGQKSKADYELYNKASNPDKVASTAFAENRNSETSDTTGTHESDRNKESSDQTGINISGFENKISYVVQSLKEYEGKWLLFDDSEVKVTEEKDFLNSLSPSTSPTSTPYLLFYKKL
How it was run: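 USP1/UAF1 complex at 1 nM preincubated 15 min at room temperature with compound, then Ub-Rho substrate added at 150 nM final. Fluorescence (480/540 nm) read kinetically in 50 mM HEPES pH 7.8, 0.5 mM EDTA, 1 mM TCEP, 0.1 mg/ml BSA, 0.01% Tween-20.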

[17] = Primary qHTS for small molecule stabilizers of the endoplasmic reticulum resident proteome: Secreted ER Calcium Modulated Protein (SERCaMP) assay (AID 1508630); details: SH-SY5Y GLuc-SERCaMP (Gaussia luciferase released on ER calcium loss) secretion, thapsigargin, luminescence; series mostly up to 38.4 µM; further: on the % scale 0 is the no-effect control and ±100 the full control effect
How it was run: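 GLuc-SERCaMP-expressing SH-SY5Y cells, pretreated 16 h with compound, are challenged with thapsigargin to empty ER calcium stores; after 4 h, coelenterazine is added directly to the medium and luminescence is imaged.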

[18] = measured here: cell count channel max response
[19] = measured here: lipid channel max response

## COCCn1c(=O)cnc2cnc(Oc3ccccc3)nc21
[1]
  Potency: > 11.4 µM (inactive)
[2]
  activity change, negative = inhibition: -14.7% (inactive)
[3]
  Potency: 15.8 µM (active)
[4]
  activity change, negative = inhibition: -0.802% (inactive)
[5]
  activity, negative = inhibition: -13.1% (inactive)
[6]
  Potency: > 9.22 µM (inactive)
[7]
  Potency: > 46 µM (inactive)
[8]
  outcome: inactive
[9]
  Potency: inactive
[10]
  Potency: inactive
[11]
  activation: 10.1% (inactive)
[12]
  activity change, negative = inhibition: 3.04% (inactive)
[12]; [18]
  max response: 12%
[12]; [19]
  max response: 12.6%
[13]
  Potency: inactive
[14]
  Potency: inactive
[15]
  Potency: inactive
[16]
  Potency: inactive
[17]
  Potency: inactive

## CN(C)Cc1ccccc1-c1nc(NCc2cccs2)c2ccccc2n1
[1]
  Potency: > 11.4 µM (inactive)
[2]
  activity change, negative = inhibition: 25.7% (inactive)
[3]
  Potency: 1 µM (active)
[4]
  activity change, negative = inhibition: -24.9% (inactive)
[5]
  activity, negative = inhibition: 15.6% (inactive)
[7]
  Potency: > 46 µM (inactive)
[8]
  outcome: inactive
[10]
  Potency: inactive
[12]
  activity change, negative = inhibition: -0.128% (inactive)
[12]; [18]
  max response: 16.9%
[12]; [19]
  max response: 15.9%
[13]
  Potency: inactive
[14]
  Potency: inactive
[15]
  Potency: inactive
[16]
  Potency: inactive
[17]
  Potency: inactive
